Assay outcomes as filed in PubChem BioAssay.
Shown are actives, neighbours in structure and some others; about 6% of the full set was active somewhere.
CRE Fsk mod: modulators of forskolin-stimulated CRE signaling in CHO cells. CHO CRE-bla reporter (cAMP response element driving beta-lactamase), forskolin EC10, beta-lactamase ratio. Potency, µM (top dose mostly 38.2 µM), for inactives: at the highest dose activity change, negative = inhibition, actives largely listed as activators. 71,000 tested, 2.5% active. AID 662; active means well fitted activation curve with a large enough effect in the signal ratio, with a control signal flat, not every such curve was filed as active; inconclusive means small, poorly fitted or top-dose-only effect, or effect the other way, or a change in a side signal; the % refers to the signal ratio; further: % of control where 0% means no effect
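Modulation of forskolin-driven signalling is measured in CHO cells carrying a CRE-controlled beta-lactamase reporter. Cells are stimulated with EC10 NKH 477 in the presence of titrated compound for 3 h at 37 °C, then loaded with CCF4 for 2 h at room temperature.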
ERK AVP block: vasopressin-driven ERK pathway inhibition; HEK293-V1b, vasopressin-stimulated pERK AlphaScreen; Potency, µM (top dose mostly 57.5 µM), for inactives: top-dose activity, negative = inhibition, hits mostly inhibitors; 72,000 tested, 0.99% active; AID 995; further: on the % scale 0 is the no-effect control and ±100 the full control effect; nearly all actives have a fitted effect of over 55% in size
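Overnight-seeded V1b-HEK293 cells in 1% FBS got compound, then vasopressin (25 nM final, 5 min, 37C), then lysis buffer. AlphaScreen detection of phospho-ERK; activity normalized to basal and full-stimulation controls.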
HEK293 cAMP cs: parental HEK293 cAMP activation (counter-screen). parental HEK293 CNG cAMP sensor, membrane potential fluorescence. Potency, µM (highest dose often 57.1 µM), inactives show at the top dose activation, usual class: activators. 73,000 tested, 2.5% active. AID 938; further: % of control where 0% means no effect; nearly all actives have a fitted effect of over 55% in size
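Parental HEK 293 cells stably expressing a modified CNG channel (no TSHR) report cAMP rise as membrane depolarization. Membrane potential dye with 100 uM RO 20-1724 was loaded for 60 min at room temperature, then compound added for 30 min; fluorescence read at 590 nm.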
TSHR ag: activates the human thyroid stimulating hormone receptor; P16473; HEK293-CNG-TSHR cells (CNG channel as cAMP sensor), membrane potential dye, cAMP; Potency, µM (series often up to 57.1 µM), without a hit: at the top dose activation, most hits filed as activators; 73,000 tested, 0.48% active; active means well fitted activation curve with a large enough effect in the main read-out, with a control signal flat, not every such curve was filed as active; inconclusive means small, poorly fitted or top-dose-only effect, or a change in a side signal; inactive means no such curve, though single readings can be large or run the other way; % of control where 0% means no effect;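 further: the control signal comes from parental cells without the receptor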
Target sequence (P16473 whole entry, looked up): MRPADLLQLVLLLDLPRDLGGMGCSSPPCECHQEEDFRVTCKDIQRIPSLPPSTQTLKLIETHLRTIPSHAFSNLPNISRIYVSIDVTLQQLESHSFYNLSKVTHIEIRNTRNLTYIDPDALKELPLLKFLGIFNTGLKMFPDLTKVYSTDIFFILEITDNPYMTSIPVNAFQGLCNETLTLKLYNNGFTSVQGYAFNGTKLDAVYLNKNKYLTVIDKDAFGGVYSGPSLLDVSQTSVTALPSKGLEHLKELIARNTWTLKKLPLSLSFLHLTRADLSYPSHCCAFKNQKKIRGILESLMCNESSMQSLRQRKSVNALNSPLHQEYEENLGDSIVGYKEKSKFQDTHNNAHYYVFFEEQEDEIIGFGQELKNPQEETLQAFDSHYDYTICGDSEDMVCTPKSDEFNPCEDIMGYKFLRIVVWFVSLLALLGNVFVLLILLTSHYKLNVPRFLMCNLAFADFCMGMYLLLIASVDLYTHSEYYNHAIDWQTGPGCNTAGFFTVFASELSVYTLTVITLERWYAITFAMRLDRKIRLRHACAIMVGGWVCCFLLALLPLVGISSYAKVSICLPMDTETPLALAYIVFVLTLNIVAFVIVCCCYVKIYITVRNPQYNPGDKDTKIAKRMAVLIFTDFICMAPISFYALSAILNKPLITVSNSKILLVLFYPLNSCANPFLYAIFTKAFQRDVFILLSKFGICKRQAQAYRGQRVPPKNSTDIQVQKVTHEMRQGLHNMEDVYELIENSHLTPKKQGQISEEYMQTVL
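HEK 293 cells stably expressing TSHR and a modified CNG channel, with CNG-only parental cells as counterscreen, were preloaded 60 min at room temperature with membrane potential dye containing 100 uM RO 20-1724. Compound exposure was 30 min, and depolarization was read as fluorescence at 590 nm.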
* marks the source's active call; other numbers are inactive results; [ ] = dose if it differs, or a comment. Unless noted, the call rests on the fitted dose curve; in most records, active means well fitted curve in the direction sought with a large enough effect; inconclusive means small, poorly fitted or top-dose-only effect, or another doubt; inactive means no such curve, though single readings can be large; an effect the other way counts as inactive or inconclusive. Potency means the concentration at half of the fitted maximal effect.

`Clc1cccc(-c2nnc(-c3ccccc3)o2)c1` gave CRE Fsk mod 9%, ERK AVP block 19%, HEK293 cAMP cs inconclusive and TSHR ag inconclusive.
O=C(NCc1ccccc1F)C1CCN(C(=O)NCc2ccccc2)CC1 was read as CRE Fsk mod -2%, ERK AVP block 9%, HEK293 cAMP cs 0% and TSHR ag -4%.
`CC1(C(=O)Nc2nccs2)Cc2ccccc2C(=O)O1` (centres undefined) gave CRE Fsk mod inconclusive, ERK AVP block 25µM* and HEK293 cAMP cs 17%.
For COc1ccc(Br)cc1C1NC(=O)c2c(sc3c2CCN(C)C3)N1 (centres undefined) the results were CRE Fsk mod 13µM*, ERK AVP block -3%, HEK293 cAMP cs -3% and TSHR ag 0%.
For CC1=C(C(=O)OCc2ccccc2)C(c2ccccc2)NC(=O)N1CCCCCC(=O)O (centres undefined) the results were CRE Fsk mod inconclusive, ERK AVP block -12% and HEK293 cAMP cs 28%.
For COCCOC(=O)c1[nH]c2c(c1C)C(=O)CC(c1cc(OC)ccc1OC)C2 (centres undefined) the results were CRE Fsk mod inconclusive, HEK293 cAMP cs 24% and TSHR ag 13%.
`CCOc1ccccc1NC(=O)Cn1cnc2c(nnn2-c2cccc(OC)c2)c1=O` gave CRE Fsk mod 13µM*, HEK293 cAMP cs 19% and TSHR ag 6%.
`CCOCCCN(C(=O)CNC(=O)c1ccco1)C(C(=O)NC1CCCC1)c1ccccc1C` (centres undefined) gave CRE Fsk mod inconclusive, ERK AVP block 3%, HEK293 cAMP cs 32µM* and TSHR ag inconclusive.
CC(C)[C@H](NC(=O)OC(C)(C)C)[C@@H](O)CC(=O)OC(C)(C)C was read as ERK AVP block 2%[11.5 µM], HEK293 cAMP cs -3%[11.4 µM] and TSHR ag -8%[11.4 µM].
For c1coc(CNc2nc3sc4c(c3c3ncnn23)CCCC4)c1 the results were CRE Fsk mod 6.3µM*, ERK AVP block -29%, HEK293 cAMP cs -3% and TSHR ag 21%.
For COc1ccccc1C(CCN(Cc1cccs1)C(C)=O)c1ccco1 (centres undefined) the results were CRE Fsk mod 0%, ERK AVP block -20%, HEK293 cAMP cs 16µM* and TSHR ag inconclusive.
Cn1c(=O)n2n(c1=O)[C@H]1[C@H](O)[C@H]3O[C@@H]3/C(=N/OCc3ccccc3)[C@@H]1CC2 was read as ERK AVP block 12%[11.5 µM], HEK293 cAMP cs 0%[11.4 µM] and TSHR ag 3%[11.4 µM].
N=c1c(C(=O)NCc2ccc(F)cc2)cc2c(=O)n3ccccc3nc2n1CC1CCCO1 (centres undefined) was read as CRE Fsk mod 2µM*, ERK AVP block -10%, HEK293 cAMP cs -34% and TSHR ag inconclusive.
`CN(C)Cc1ccccc1-c1cc(NC2CC2)ncn1` gave CRE Fsk mod 0%, ERK AVP block -7%, HEK293 cAMP cs -4% and TSHR ag 4%.
CCOc1ccc(Nc2cc(C)nc(-n3nc(C)cc3C)n2)cc1 was read as CRE Fsk mod 13µM*, ERK AVP block inconclusive, HEK293 cAMP cs inconclusive and TSHR ag inconclusive.
`CCOC(=O)N/N=C1/C[C@@H](O)[C@@H](O)[C@@H]2[C@@H]3C(=O)N(Cc4ccccc4)C(=O)[C@H]3CC[C@H]12` gave ERK AVP block 9%[11.5 µM], HEK293 cAMP cs -5%[11.4 µM] and TSHR ag -3%[11.4 µM].
Oc1ccc([C@@H]2CNCc3sccc32)cc1O was read as CRE Fsk mod -9%, ERK AVP block inconclusive, HEK293 cAMP cs 32µM* and TSHR ag inconclusive.
c1ccc2c(c1)[nH]c1nc(SCCN3CCOCC3)nnc12 was read as CRE Fsk mod inconclusive, ERK AVP block inconclusive, HEK293 cAMP cs -1% and TSHR ag -16%.
COC(=O)[C@H]1C[C@@H]1[C@H](NC(C)=O)c1ccccc1 was read as CRE Fsk mod -5%, ERK AVP block 1%, HEK293 cAMP cs -5% and TSHR ag 2%.
`CC(=O)c1cccc(NC(=O)Nc2ccc3c(c2)N(C)C(=O)CS3)c1` gave CRE Fsk mod -11%, ERK AVP block 10µM*, HEK293 cAMP cs -2% and TSHR ag 5%.
Screening COc1ccc(C(=O)c2cn[nH]c2-c2cc(Cl)ccc2O)cc1 returned CRE Fsk mod inconclusive, ERK AVP block 40µM*, HEK293 cAMP cs -6% and TSHR ag -9%.
`O=C(COc1ccc(Cl)cc1)Nc1ccccc1N1CCOCC1` gave CRE Fsk mod 5%, ERK AVP block 1%, HEK293 cAMP cs 16µM* and TSHR ag inconclusive.
For CCOC(=O)C1CCN(C(c2cccs2)c2sc3nc(C)nn3c2O)CC1 (centres undefined) the results were CRE Fsk mod 6.3µM*, HEK293 cAMP cs 14% and TSHR ag 2%.
Screening CC(=O)NC1C(=O)N=C(SCc2ccccc2)NC1=O (centres undefined) returned CRE Fsk mod 2%, ERK AVP block -25%, HEK293 cAMP cs 0% and TSHR ag 2%.
For CNc1ncnc2ccc(-c3ccccc3OC)cc12 the results were CRE Fsk mod inconclusive, ERK AVP block 32%, HEK293 cAMP cs 16% and TSHR ag 7%.
Screening O=C1c2ccccc2-c2ccc(N=[N+]([O-])c3ccc4c(c3)C(=O)c3ccccc3-4)cc21 returned CRE Fsk mod 6%[7.6 µM], ERK AVP block 11%[11.5 µM], HEK293 cAMP cs -6%[11.4 µM] and TSHR ag 0%[11.4 µM].
Screening COc1ccc(NC(=O)CN(c2ccc(C)cc2)S(=O)(=O)c2c(C)nn(C)c2C)cc1OC returned CRE Fsk mod 10%, ERK AVP block 21%, HEK293 cAMP cs 1% and TSHR ag 16%.
`COC(=O)NC(CC(C)=O)c1ccccc1` (centres undefined) gave ERK AVP block 18%[11.5 µM], HEK293 cAMP cs 2%[11.4 µM] and TSHR ag -2%[11.4 µM].
For O=C1[C@H]2[C@H]3[C@H](O)[C@H](O)C/C(=N/OC[C@@H](O)COCc4ccco4)[C@@H]3CC[C@@H]2C(=O)N1Cc1ccccc1 the results were ERK AVP block 15%[11.5 µM], HEK293 cAMP cs 7%[11.4 µM] and TSHR ag -10%[11.4 µM].
COc1cc(C(=O)OCn2nnc3ccccc3c2=O)cc(OC)c1OC was read as CRE Fsk mod 6.3µM*, ERK AVP block -21%, HEK293 cAMP cs -4% and TSHR ag 13%.
`Cc1c(N=c2c(=O)c3ccccc3c2=O)c(=O)n(-c2ccccc2)n1C` gave CRE Fsk mod inconclusive, ERK AVP block 20µM*, HEK293 cAMP cs 9% and TSHR ag 5%.
COCCNC(=O)c1cc(-c2ccc(OC)c(OC)c2)on1 was read as CRE Fsk mod 23%, ERK AVP block 0%, HEK293 cAMP cs 0% and TSHR ag -1%[11.4 µM].
`COc1ccc(OC)c(-c2cc(C(=O)Nc3c(C)nn(Cc4ccccc4Cl)c3C)no2)c1` gave CRE Fsk mod 2.5µM*, ERK AVP block 12%, HEK293 cAMP cs 10% and TSHR ag 18%.
For CCC12CCCN3CCC4(C(=C(C(=O)OC)C1)Nc1ccccc14)C32 (centres undefined) the results were CRE Fsk mod -5%, ERK AVP block -20%, HEK293 cAMP cs 25µM* and TSHR ag inconclusive.
